Test results published in a collection of fitness landscapes (doi:10.1016/j.celrep.2020.107928).
Over roughly 81,000 sequences, “one-hybrid fitness for binding parS DNA” has its median near -0.17; the highest 2% begin near 0.51. Shown is part of a subset that was picked to be rich in the highest values.

B1: Caulobacter ParB omega fusion; a variant is named by its letters at X, in order, B8GW30 (parent)
chain: MESVVVGEPGMSEGRRGLGRGLSALLGEVDAAPAQAPGEQLGGSREAPIEILQRNPDQPRRTFREEDLEDLSNSIREKGVLQPILVRPSPDTAGEYQIVAGERAWRAAQRAGLKTVPIMVRELDDLAVLEIGIIENVQRADLNVLEEALSYKVLMEKFERTQENIAQTIGKSXSHVANXMRLLXLPDEVQSYLVSGELTAXHARAIAAAADPVALAKQIIEGGLSVRETEALARKAPNLSAGKSKGGRPPRVKDTDTQALESDLSSVLGLDVSIDHRGSTGTLTITYATLEQLDDLCNRLTRGI

Variants of: B1
Assay: one-hybrid fitness for binding parS DNA (scaled: cognate 1, non-cognate 0); higher = stronger binding
Conditions: with parS DNA site
Procedure, shortened: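 Fitness here means the log change in variant-to-wild-type read ratio between plasmids sequenced before and after selection. That scale was set so cognate equals 1 and non-cognate equals 0. The selection was a bacterial one-hybrid screen of Caulobacter ParB libraries, four specificity codons randomised, in E. coli USO carrying a HIS3 reporter with the site 19 bp from the promoter, grown 48 hours at 37°C on M9-minus-histidine with 0.1 mM IPTG and 5 mM 3-AT.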

Variant	one-hybrid fitness for binding parS DNA
TVTE	≤ 0.2
HTAD	≤ 0.2
AGDD	≤ 0.2
KANA	≤ 0.2
WSQY	≤ 0.2
NLNG	≤ 0.2
DWLT	≤ 0.2
RAAG	1
RAAN	0.448
RAAP	≤ 0.2
RAFY	0.499
RAFG	0.978
RAFR	≤ 0.2
KYLA	≤ 0.2
TKWY	≤ 0.2
KNQS	≤ 0.2
CSRV	≤ 0.2
ATTE	≤ 0.2
WMPS	≤ 0.2
CPLP	≤ 0.2
GALY	≤ 0.2
NGLG	≤ 0.2
RQQK	≤ 0.2
RQGC	0.916
RQSC	0.968
RQHM	0.325

Variant	one-hybrid fitness for binding parS DNA
RQSQ	≤ 0.2
RQGK	≤ 0.2
RQHC	0.946
RQGM	0.287
RQQC	0.951
RQHR	≤ 0.2
RQQQ	≤ 0.2
RQSY	0.465
KYCL	≤ 0.2
AFDN	≤ 0.2
GKGS	≤ 0.2
WSNM	≤ 0.2
GTTW	≤ 0.2
ACNL	≤ 0.2
CRNF	≤ 0.2
SNIR	≤ 0.2
RQYR	≤ 0.2
RQLC	0.952
RQYC	0.94
RQLY	0.442
RQCC	0.874
RQLQ	≤ 0.2
RQRF	0.247
RQYF	0.256
RQRC	0.943
RQRY	0.504

Variant	one-hybrid fitness for binding parS DNA
RQCQ	≤ 0.2
RQCK	≤ 0.2
VAQC	≤ 0.2
FEDR	≤ 0.2
QQVS	≤ 0.2
VEHM	≤ 0.2
CAAW	≤ 0.2
APPF	≤ 0.2
YVRD	≤ 0.2
RQWD	≤ 0.2
RQWC	0.797
RQWN	0.286
CVQT	≤ 0.2
RFFP	≤ 0.2
RFAD	≤ 0.2
RFAH	≤ 0.2
RFAS	0.976
RFFS	0.841
RFFD	≤ 0.2
LQNH	≤ 0.2
TREM	≤ 0.2
DHQQ	≤ 0.2
STCC	≤ 0.2
RICG	0.976
RICY	0.492
RMCN	0.389

Variant	one-hybrid fitness for binding parS DNA
RTCQ	≤ 0.2
RSCQ	≤ 0.2
RICQ	0.256
RSCG	0.966
RTCK	≤ 0.2
RMCH	0.262
RDCG	≤ 0.2
RMCG	1.04
RTCG	0.999
ECVT	≤ 0.2
WSQP	≤ 0.2
VYQR	≤ 0.2
KDPE	≤ 0.2
DISI	≤ 0.2
KTLW	≤ 0.2
RECG	0.221
RPCG	≤ 0.2
RLCG	1
RCCG	1.03
RLCM	0.342
RLCF	0.27
PASK	≤ 0.2
CNGG	≤ 0.2
SRGF	≤ 0.2
AQNP	≤ 0.2
TPWY	≤ 0.2

Variant	one-hybrid fitness for binding parS DNA
KCYT	≤ 0.2
VISS	≤ 0.2
QETP	≤ 0.2
PTTA	≤ 0.2
DTNY	≤ 0.2
RYMQ	≤ 0.2
RYMH	≤ 0.2
RYMS	0.963
RYMG	0.971
RYMC	0.994
RYML	≤ 0.2
RYMP	≤ 0.2
RYMD	≤ 0.2
RYMK	≤ 0.2
RYMR	≤ 0.2
RYMT	0.887
RYMN	0.395
LCMG	≤ 0.2
NWQY	≤ 0.2
NQMR	≤ 0.2
DFGS	≤ 0.2
NLVV	≤ 0.2
TGGR	≤ 0.2
HAMN	≤ 0.2
WKPV	≤ 0.2
DGVM	≤ 0.2

Variant	one-hybrid fitness for binding parS DNA
RPCN	≤ 0.2
APGA	≤ 0.2
LMVR	≤ 0.2
EFNL	≤ 0.2
WIWS	≤ 0.2
RSCD	≤ 0.2
RSCP	≤ 0.2
RSCC	0.915
RPCC	≤ 0.2
RDCC	≤ 0.2
RCCC	0.959
RRIM	≤ 0.2
RRIP	≤ 0.2
RRPQ	≤ 0.2
RRPF	≤ 0.2
RRIG	0.908
RRPG	0.891
TAAL	≤ 0.2
KHMS	≤ 0.2
RYTD	≤ 0.2
RYTM	0.295
RYTP	≤ 0.2
RYTK	≤ 0.2
